Screening data deposited in PubChem by National Center for Advancing Translational Sciences (NCATS).
ALOX12 inh – Primary qHTS assay for inhibitors of human arachidonate 12S-lipoxygenase (ALOX12): Round 2. Polyunsaturated fatty acid lipoxygenase ALOX12 (Homo sapiens), P18054. purified 12hLO, xylenol orange hydroperoxide absorbance. Potency, µM (titrated, usually from 108 µM), for inactives: top-dose activity change, negative = inhibition, actives largely listed as inhibitors. 1.1% of 580,000 active. AID 1671190, 2021; also: potency is read from the fitted curve at half-maximal effect
Target sequence (P18054 whole entry, looked up): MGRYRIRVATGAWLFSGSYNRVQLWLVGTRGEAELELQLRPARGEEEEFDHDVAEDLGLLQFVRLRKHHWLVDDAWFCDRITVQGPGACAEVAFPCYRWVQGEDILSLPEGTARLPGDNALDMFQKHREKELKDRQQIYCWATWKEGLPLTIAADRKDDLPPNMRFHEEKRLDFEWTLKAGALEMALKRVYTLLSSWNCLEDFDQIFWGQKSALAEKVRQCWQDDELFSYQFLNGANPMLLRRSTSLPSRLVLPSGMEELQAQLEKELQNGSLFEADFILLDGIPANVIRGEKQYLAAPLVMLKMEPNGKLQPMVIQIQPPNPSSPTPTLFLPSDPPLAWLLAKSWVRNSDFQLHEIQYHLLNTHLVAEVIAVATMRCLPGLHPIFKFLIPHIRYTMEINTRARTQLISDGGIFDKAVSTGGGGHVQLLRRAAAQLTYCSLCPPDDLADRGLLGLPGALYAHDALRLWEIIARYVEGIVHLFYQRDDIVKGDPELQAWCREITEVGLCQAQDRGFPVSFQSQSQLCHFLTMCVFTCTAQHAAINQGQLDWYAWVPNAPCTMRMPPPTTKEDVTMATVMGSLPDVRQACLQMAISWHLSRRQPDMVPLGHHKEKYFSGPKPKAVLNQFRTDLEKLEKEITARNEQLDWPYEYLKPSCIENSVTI
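Purified human 12hLO at 150 nM in 25 mM Hepes, 0.01% Triton X-100, pH 7.0, preincubated 15 min at room temperature with compound. Reaction started with 40 uM arachidonic acid, 30 min at room temperature. Hydroperoxide measured by Fe-xylenol orange, 573/405 nm absorbance ratio.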
HT1080-NT tox – qHTS for induction of synthetic lethality in tumor cells producing 2HG: qHTS for the HT-1080-NT fibrosarcoma cell line. Potency, µM (doses to about 46.1 µM), for inactives: at the top dose activity, negative = less viability, usual class: cytotoxic. HT-1080-NT fibrosarcoma viability, CellTiter-Glo ATP luminescence, 48 h. 1.6% of 360,000 active. AID 686970, 2013;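 also: NT is the 2HG producing partner of a matched IDH1 knockdown line; potency is read from the fitted curve at half-maximal effect; 0% = DMSO-treated cells and -100% = media-only wells without cells; nearly all actives have a fitted effect of over 55% in size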
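Viability of the 2HG-overproducing fibrosarcoma line after 48 hours of compound exposure at 37 degrees C was determined by luminescence with CellTiter-Glo, and concentration-effect curves were then fitted and categorized.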
TDP1 cell noCPT – qHTS for Inhibitors of human tyrosyl-DNA phosphodiesterase 1 (TDP1): qHTS in cells in absence of CPT | DT40 Tdp1-/- hTDP1 cells, no CPT, ATP luminescence, 48 h | Potency, µM (series often up to 46.2 µM), for inactives: at the highest dose activity change, negative = growth inhibition, usual class: inhibitors | 15% of 420,000 active | AID 686978, 2013; also: potency is read from the fitted curve at half-maximal effect; nearly all actives have a fitted effect of over 55% in size
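DT40 Tdp1-/-;hTDP1 cells, no CPT (DMSO vehicle only), 400 cells/well; compounds pin-transferred; ≥48 hr, 37 °C; CellTiter-Glo 30 min RT dark, luminescence read.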
IL-1B inflam inh – qHTS for Inhibitors of Inflammasome Signaling: IL-1-beta AlphaLISA Primary Screen. THP-1 LPS/ATP IL-1B secretion, AlphaLISA, 16 h; hits give low values. 4.7% of 360,000 active. activity change, % at 57.5 µM; in the data active = activity change below about -50%; inconclusive = mostly about -30% to -49%
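THP-1 cells pretreated 1 hr with compounds (up to 57.5 uM final), then stimulated with LPS (250 ng/mL final) plus ATP (1.25 mM final); secreted IL-1B measured by AlphaLISA after 16 hr, decreased signal indicating inhibition.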
TDP1 cell CPT – qHTS for Inhibitors of human tyrosyl-DNA phosphodiesterase 1 (TDP1): qHTS in cells in presence of CPT | chicken DT40 Tdp1-/-;hTDP1 cells + 20 nM CPT, ATP luminescence, 48 h | Potency, µM (top dose mostly 46.2 µM), for inactives: at the highest dose activity change, negative = growth inhibition, hits mostly inhibitors | 12% of 420,000 active | AID 686979, 2013; also: potency is read from the fitted curve at half-maximal effect; nearly all actives have a fitted effect of over 55% in size
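Chicken DT40 Tdp1-/- cells complemented with human TDP1, 400 cells/well, exposed to compounds plus 20 nM camptothecin for at least 48 h at 37 C; viability read as ATP content by CellTiter-Glo luminescence.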
HT1080 IDH1KD tx – qHTS for induction of synthetic lethality in tumor cells producing 2HG: qHTS for the HT-1080-IDH1KD cell line. HT-1080 IDH1 knockdown viability, ATP luminescence, 48 h. Potency, µM (top dose mostly 46.1 µM), for the others: top-dose activity, negative = toxicity, usual class: cytotoxic. 2% of 360,000 active. AID 686971, 2013;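 also: potency is read from the fitted curve at half-maximal effect; 0% = DMSO wells and -100% = cell-free medium wells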
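Viability of IDH1-knockdown HT-1080 fibrosarcoma cells was assessed by CellTiter-Glo after 48 h at 37 °C with titrated compound; concentration-effect curves were classified by fit quality and response size.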
The depositor's hits bear a star; u = inconclusive; x = no result shown; [ ] = dose if it differs, or a comment. This is one part of a sample in which hits are shown more often than they occur. Unless noted, calls follow the shape of the dose curve; as a rule, active = well fitted curve in the direction sought with a large enough effect; inconclusive = small, poorly fitted or top-dose-only effect, or another doubt; inactive = no such curve, though single readings can be large; an effect the other way counts as inactive or inconclusive. Unless noted, % is scaled to controls: 0 for no effect and ±100 for the full control effect.

SMILES	ALOX12 inh	HT1080-NT tox	TDP1 cell noCPT	IL-1B inflam inh	TDP1 cell CPT	HT1080 IDH1KD tx
O=C(/C=C/c1ccc(F)cc1)NCCC1=CCCCC1	0%	-1%	16µM*	-17	21µM*	18%
CC(=O)c1ccc2c(c1)C1C=CCC1C(c1ccc(S(=O)(=O)N3CCOCC3)cc1)N2 (stereo not drawn)	u	-13%	u	17	-19%	-21%
O=C(c1cc(-c2ccc3c(c2)OCCO3)nc2ccccc12)N1CCOCC1	-34%	x	x	x	x	x
COc1ccc(C=O)cc1COC(=O)COc1ccc(Cl)cc1Cl	15%	x	x	x	x	x
O=C(Cc1n[nH]c(=O)c2ccccc12)NC1CCCc2c1[nH]c1ccccc21 (stereo not drawn)	45µM*	x	x	x	x	x
CCNC(=O)N1CCC(OC2CCN(S(C)(=O)=O)CC2)CC1	32%	x	x	x	x	x
O=C(c1ccc(C(F)(F)F)cc1)N1CCC(N2Cc3ccccc3C2=O)CC1	1%[6.33 µM]	x	x	x	x	x
Cc1ccoc1C(=O)NCc1ccc(COCC(F)(F)F)cc1	3%	x	x	x	x	x
Cc1coc2cc3oc(=O)c(CCC(=O)NC4CC4)c(C)c3cc12	11%	0%	13µM*	-14	16µM*	0%
COc1ccc(CCNc2nc(SCc3ccc(F)cc3)nc3ccccc23)cc1OC	-19%	x	7.3µM*	x	7.3µM*	x
CNC(=O)CSCc1c(Cl)cccc1Cl	-12%	9%	-9%	10	-14%	6%
Cc1cccc(CN2CCCC3(CCN(c4cc(C)c5ccccc5n4)C3)C2=O)c1 (stereo not drawn)	63%	x	x	x	x	x
CC(=O)Nc1ccc(S(=O)(=O)NNc2ccc([N+](=O)[O-])cc2)cc1	u	u	u	-7	u	16µM*
N#Cc1ccc(C(=O)N2CCCCCNC(=O)CC2c2ccccc2)cc1 (stereo not drawn)	13%	x	x	x	x	x
COc1ccc(Nc2cc(C(=O)NCCCN(C)Cc3ccccc3)c3ccccc3n2)cc1OC	u	x	21µM*	x	23µM*	x
CCCCNC(=O)C1CCN(c2nc3ccccc3nc2C(F)(F)F)CC1	-13%	x	u	x	16µM*	x
Cc1cccn2c(=O)c3cc(C(=O)N(Cc4ccccc4)Cc4ccccc4)n(C)c3nc12	-53%	x	x	x	x	x
CCCCOC(=O)C1=C(C)NC(=O)NC1c1cc2c(cc1Br)OCO2 (stereo not drawn)	0%	-18%	23µM*	u	23µM*	-7%
COc1ccc(CCNC(=O)c2cc(-c3ccccc3OC)on2)cc1OC	7%	7%	21µM*	u	u	1%
COCCn1ncc(N2CCCC(CC(=O)NCc3ccc(F)cc3F)C2)cc1=O (stereo not drawn)	8%	x	x	x	x	x
COCCNc1cc(C)nc2c(-c3ccccc3OC)c(C)nn12	23%	14%	-11%	29	-4%	-1%
Cc1cccc(C)c1OCC(O)CN1CCN(C(=O)c2ccccc2)CC1 (stereo not drawn)	u	3%	-25%	31	u	5%
Cc1nc(C)c(-c2ccc(SCC(=O)Nc3ccc(F)cc3F)nn2)s1	-30%	-1%	u	0	u	-1%
Cc1cc(C)n(-c2nc(Nc3ccccc3C)nc(-n3nc(C)cc3C)n2)n1	-6%	x	x	x	x	x
COc1ccccc1NS(=O)(=O)c1ccc2oc(SCc3ccc(F)cc3)nc2c1	-1%	u	16µM*	-6	16µM*	-28%
SMILES	ALOX12 inh	HT1080-NT tox	TDP1 cell noCPT	IL-1B inflam inh	TDP1 cell CPT	HT1080 IDH1KD tx
CN(Cc1cccc(Cl)c1Cl)C(=O)c1ccccc1SCC(=O)N1CCCC1	12%	u	13µM*	-16	12µM*	-28%
O=C1OC(c2cc(I)c(O)c(I)c2)(c2cc(I)c(O)c(I)c2)c2ccccc21	10µM*	x	x	x	x	x
COc1nc(Cl)cn(-c2ccc(C)cc2)c1=O	20%	9%	7%	12	8%	5%
Cn1cnc([N+](=O)[O-])c1Cl	9%	12%	u	-95*	u	12%
CC(=O)Nc1cc(-c2ccsc2)cn2c(-c3ccc(F)cc3)cnc12	u	u	18µM*	-10	16µM*	u
O=C(Cn1nc(N2CCN(c3ccccc3)CC2)ccc1=O)Nc1ccc(F)cc1F	-15%	x	u	x	-23%	x
O=C(NCc1ccco1)c1ccc2c(c1)N(Cc1ccc(Cl)cc1)C(=O)c1ccccc1S2=O (stereo not drawn)	u	x	18µM*	x	u	x
C=CCSc1nc2c(c(=O)[nH]c(=O)n2C)n1CCCC	-26%	x	x	x	x	x
COc1ccc2c(c1)C=C([C@@H]1C[C@H]3CN(c4ccccc4)C(=O)[C@]34CCCN14)CO2	u	-1%	21µM*	-2	u	0%
CCOc1ccccc1NC(=O)CN1C(=O)C(c2ccccc2)=NC12CCCCCC2	-14%	x	x	x	x	x
COc1ccc(-c2ccc(NS(=O)(=O)c3cccc([N+](=O)[O-])c3)cc2)nn1	-28%	-7%	u	-4	u	-3%
COc1ccc(NC(=S)NC(NC(=O)CCl)C(Cl)(Cl)Cl)c([N+](=O)[O-])c1 (stereo not drawn)	x	-20%	u	-50*	u	-14%
Cc1ccc(Cl)cc1-n1c(SCC(=O)NCCC2=CCCCC2)nc2n[nH]c(C)c2c1=N	-4%	u	-23%	0	u	u
COc1ccc2cc(CN(Cc3ccco3)Cc3nnnn3C3CCCCC3)c(=O)[nH]c2c1	u	u	u	-51*	26µM*	u
c1ccc(-c2noc(-c3cncnc3N3CCSCC3)n2)cc1	49%	x	x	x	x	x
Cc1cc(O)ccc1NC(=O)Cc1cccc2ccccc12	16%	0%	-4%	12	-16%	-16%
